Test [1] can be described thus: qHTS for Inhibitors of the Functional Ribonucleoprotein Complex (vRNP) of Lassa (LASV) Arenavirus: LASV Primary Screen - GLuc reporter signal (AID 1347082; calls by dose curve; tested in HEK293 reporter line; further: nearly all actives have a fitted effect of over 60% in size).
Test [2] can be described thus: qHTS for Inhibitors of the Functional Ribonucleoprotein Complex (vRNP) of Lassa (LASV) Arenavirus: Viability assay - alamar blue signal for LASV Primary Screen (AID 1347083; calls by dose curve; tested in HEK293 reporter line; further: nearly all actives have a fitted effect of over 80% in size). (In general: qHTS replaces the single test concentration by a dilution series.)
Test [3] in a line: qHTS for Inhibitors of the Functional Ribonucleoprotein Complex (vRNP) of Lymphocytic Choriomeningitis Arenaviruses (LCMV): Viability assay - alamar blue signal for LCMV Primary Screen (AID 1347085; calls by dose curve; tested in HEK293 reporter line; further: nearly all actives have a fitted effect of over 80% in size).
For test [4], the target named is Nucleoprotein (Lymphocytic choriomeningitis virus (strain Armstrong)) (UniProt P09992). The test can be described thus: qHTS for Inhibitors of the Functional Ribonucleoprotein Complex (vRNP) of Lymphocytic Choriomeningitis Arenaviruses (LCMV): LCMV Primary Screen - GLuc reporter signal (AID 1347086). Further: nearly all actives have a fitted effect of over 70% in size.

The text below walks through data of PubChem BioAssay (NCATS).

Results filed as inconclusive are left out. A number with no mark means an inactive call. Calls of active or inactive are those of the source. Unless noted, the call rests on the fitted dose curve.
Potency means the concentration at half of the fitted maximal effect.

Sequence of Nucleoprotein (Lymphocytic choriomeningitis virus (strain Armstrong)) (P09992 whole entry, looked up): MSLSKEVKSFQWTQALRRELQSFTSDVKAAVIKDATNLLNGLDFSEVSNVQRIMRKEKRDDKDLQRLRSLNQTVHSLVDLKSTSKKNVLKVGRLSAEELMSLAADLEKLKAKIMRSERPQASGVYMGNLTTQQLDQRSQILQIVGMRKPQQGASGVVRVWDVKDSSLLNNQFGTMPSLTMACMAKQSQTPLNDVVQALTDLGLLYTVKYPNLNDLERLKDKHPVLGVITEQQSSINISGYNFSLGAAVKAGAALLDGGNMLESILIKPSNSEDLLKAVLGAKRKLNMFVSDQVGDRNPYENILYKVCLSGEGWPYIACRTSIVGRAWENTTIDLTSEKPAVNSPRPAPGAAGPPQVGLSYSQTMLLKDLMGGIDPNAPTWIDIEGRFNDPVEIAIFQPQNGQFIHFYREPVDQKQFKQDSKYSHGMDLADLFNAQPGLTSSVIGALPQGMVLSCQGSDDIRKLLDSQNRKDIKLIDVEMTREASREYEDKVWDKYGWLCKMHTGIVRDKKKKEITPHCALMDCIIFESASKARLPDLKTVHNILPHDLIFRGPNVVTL

`C/C=C1\CN2[C@H]3C[C@@]45c6ccccc6N(C)[C@H]4[C@@H]2CC1C3[C@H]5O` (stereo not given in full): the Potency entry in test [1], in test [2], in test [3] and in test [4] was “inactive” throughout.

For `CC(C)=CCC/C(C)=C/COC=O`, the Potency result in test [1], in test [2], in test [3] and in test [4] was “inactive” each time.

In the case of `CCOc1c2ccoc2nc2c(OC)c(OC)ccc12`, the Potency entry in test [1], in test [2], in test [3] and in test [4] was “inactive” each time.

With `COC(=O)c1cc(O)c(O)c(O)c1`, the Potency result in test [1], in test [2], in test [3] and in test [4] was “inactive” each time.

Regarding `CCOC(=O)/C=C/c1ccccc1`, the Potency entry in test [1], in test [2], in test [3] and in test [4] was “inactive” throughout.

As for `COc1ccc2c3c([nH]c2c1)C(C)NCC3` (stereo not given), the Potency entry in test [1], in test [2], in test [3] and in test [4] was “inactive” each time.

On to `C=Cc1c(C)c2cc3nc(cc4[nH]c(cc5nc(cc1[nH]2)C(C)=C5CCC(=O)O)c(CCC(=O)OC)c4C)[C@@]1(C)C3=CC=C(C(=O)OC)[C@H]1C(=O)OC`, for which the Potency was 1720 nM (active) in test [1], 344 nM (active) in test [2], 172 nM (active) in test [3] and 217 nM (active) in test [4].

With `CC1=CC2OC3CC4OC(=O)C=CC=CC(=O)OCCC(C)C(O)C(=O)OCC2(CC1O)C4(C)C31CO1` (stereo not given), the Potency entry in test [1], in test [2], in test [3] and in test [4] was “inactive” throughout.

For the molecule `O=c1c(O)c(-c2cc(O)c(O)c(O)c2)oc2cc(O)ccc12`, the Potency entry in test [1], in test [2], in test [3] and in test [4] was “inactive” each time.

With `CC1(C)C2CC1[C@@](C)(O)[C@H](O)C2` (stereo not given in full), the Potency result in test [1], in test [2], in test [3] and in test [4] was “inactive” each time.

`COc1cc2c(c(OC)c1OC)-c1c(cc3c(c1OC)OCO3)[C@@H](OC(C)=O)[C@H](C)[C@H](C)C2`: the Potency result in test [1], in test [2], in test [3] and in test [4] was “inactive” each time.

Take `O=Cc1ccnc2ccccc12`: the Potency result in test [1], in test [2], in test [3] and in test [4] was “inactive” each time.

Consider `CCCCCc1ccco1`, for which the Potency entry in test [1], in test [2], in test [3] and in test [4] was “inactive” each time.

Turning to `CC1=CC2=C(C=O)C(=O)C(C)(O)C(O)C2=CO1` (stereo not given), the Potency entry in test [1], in test [2], in test [3] and in test [4] was “inactive” in each case.

As to `NC1(Cc2ccc(Cl)cc2)CCN(c2ncnc3[nH]ccc23)CC1`, the Potency in test [1] was 9680 nM (active); in test [2], 2730 nM (active); in test [3], 7690 nM (active); in test [4], 9680 nM (active).

For the molecule `C=C(C)C(O)Cc1c(OC)ccc(C(=O)/C=C/c2ccc(O)cc2)c1O` (stereo not given), the Potency result in test [1], in test [2], in test [3] and in test [4] was “inactive” in each case.

Consider `CC(C)(O)[C@H](O)COc1c2occc2cc2ccc(=O)oc12`, for which the Potency entry in test [1], in test [2], in test [3] and in test [4] was “inactive” in each case.

Regarding `CC1=CCC(C(C)C)=CC1`, the Potency result in test [1], in test [2], in test [3] and in test [4] was “inactive” in each case.

Consider `CC(=O)C1CCC2(O)C3CCC4=CC(=O)CCC4(C)C3CCC12C` (stereo not given), for which the Potency entry in test [1], in test [2], in test [3] and in test [4] was “inactive” throughout.

As for `COc1cc2c(cc1OC)C(C(=O)c1ccc(OC)c(OC)c1O)=NCC2`, the Potency entry in test [1], in test [2], in test [3] and in test [4] was “inactive” in each case.

As to `CCC[C@H]1C[C@H](C(=O)N[C@@H]([C@@H]2O[C@@H](SC)[C@@H](O)[C@@H](O)[C@@H]2O)[C@H](C)Cl)N(C)C1`, the Potency entry in test [1], in test [2], in test [3] and in test [4] was “inactive” throughout.

With `CS(C)(=O)=O`, the Potency entry in test [1], in test [2], in test [3] and in test [4] was “inactive” each time.

For the molecule `COc1cc2c(cc1OC)C1Cc3ccc(OC)c(OC)c3C[N+]1([O-])CC2` (stereo not given), the Potency result in test [1], in test [2], in test [3] and in test [4] was “inactive” throughout.

`O=c1oc(-c2ccc(O)c(O)c2)cc2cccc(O)c12`: the Potency entry in test [1], in test [2], in test [3] and in test [4] was “inactive” each time.

Turning to `CC1(C)CCC[C@@](C)([C@H]2CC[C@]3(C)[C@@H]2[C@H](O)CC2[C@@]4(C)CC[C@H](O)C(C)(C)[C@@H]4[C@@H](O)C[C@]23C)O1` (stereo not given in full), the Potency result in test [1], in test [2], in test [3] and in test [4] was “inactive” in each case.

Turning to `Cc1cc(=O)c2c(O)c3c(O)cc(O)c4c5c(O)cc(O)c6c(O)c7c(=O)cc(C)c8c1c2c(c34)c(c65)c78`, the Potency entry in test [1], in test [2], in test [3] and in test [4] was “inactive” in each case.

`C=CCCC[C@@H]1OC(=O)CNC(=O)C([C@@H](C)CC)NC(=O)[C@@H]2CCCN2C(=O)C([C@@H](C)CC)OC(=O)[C@H](Cc2ccccc2)N(C)C(=O)[C@H](C(C)C)NC(=O)C1(C)C` (stereo not given in full): the Potency entry in test [1], in test [2], in test [3] and in test [4] was “inactive” in each case.

On to `COc1ccc2c(=O)cc(-c3ccccc3)n(C)c2c1`, for which the Potency entry in test [1], in test [2], in test [3] and in test [4] was “inactive” each time.

Turning to `CC1OC(OC2C(CO)OC(OCC3OC(OC(=O)[C@@]45CCC(C)(C)C[C@@H]4C4=CC[C@@H]6[C@@]7(C)CCC(OC8OCC(O)C(O)C8OC8OC(C)C(O)C(O)C8O)[C@@](C)(CO)C7CC[C@@]6(C)[C@]4(C)CC5)C(O)C(O)C3O)C(O)C2O)C(O)C(O)C1O` (stereo not given in full), the Potency result in test [1], in test [2], in test [3] and in test [4] was “inactive” throughout.

With `CC(C)=CCC/C(C)=C/COc1c2occc2cc2ccc(=O)oc12`, the Potency entry in test [1], in test [2], in test [3] and in test [4] was “inactive” throughout.
